Compound activity as filed in PubChem BioAssay.
G9a block: G9a (human) methyltransferase inhibition | Q96KQ7 | G9a H3K9 monomethylation, AlphaScreen, 2 h | Potency, µM (titrated, usually from 102 µM), for the others: at the highest dose activity, negative = inhibition, hits mostly inhibitors | actives 8.8% (n = 350,000); also: % is scaled to controls: 0 for no effect and ±100 for the full control effect; nearly all actives have a fitted effect of over 75% in size
Target sequence (Q96KQ7 913-1193 limits assumed): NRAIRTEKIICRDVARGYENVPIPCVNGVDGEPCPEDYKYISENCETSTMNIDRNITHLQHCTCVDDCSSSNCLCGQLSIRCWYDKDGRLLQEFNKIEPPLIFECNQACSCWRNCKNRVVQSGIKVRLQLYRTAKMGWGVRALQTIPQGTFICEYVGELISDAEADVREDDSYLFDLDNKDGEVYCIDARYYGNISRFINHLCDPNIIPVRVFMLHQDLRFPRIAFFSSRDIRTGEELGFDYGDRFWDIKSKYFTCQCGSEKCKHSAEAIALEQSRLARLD
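Chemiluminescent proximity detection of H3K9 monomethylation, read after 10 min bead incubation in the dark. Reaction: 20 nM G9a, 500 nM biotin-H3K9 peptide, 20 uM SAM cofactor, 2 h, room temperature, following 15 min enzyme-compound preincubation.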
L3MBTL1 inh: blocks human L3MBTL1; Q9Y468; AlphaScreen L3MBTL1–H3K9me1 peptide binding; Potency, µM (top dose mostly 57.1 µM), without a hit: top-dose activity, negative = inhibition, hits mostly inhibitors; actives 0.66% (n = 230,000); AID 485360; also: % is scaled to controls: 0 for no effect and ±100 for the full control effect; nearly all actives have a fitted effect of over 60% in size
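L3MBTL1 (50 nM) pre-complexed 30 min with biotinylated H3(1-15)K9me1 peptide (75 nM), then compounds added for 30 min at room temperature; AlphaScreen streptavidin donor/nickel chelate acceptor beads (10 ug/mL final) read after 30 min dark incubation.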
HP1b binding inh: inhibitors of HP1-beta chromodomain binding to methylated histone tails | AlphaScreen HP1-beta / biotin-H3K9me3 peptide binding | Potency, µM (highest dose often 114 µM), inactives show top-dose activity change, negative = inhibition, actives largely listed as inhibitors | actives 0.56% (n = 390,000) | AID 540317; also: nearly all actives have a fitted effect of over 70% in size
Target sequence (P83916 whole entry, looked up): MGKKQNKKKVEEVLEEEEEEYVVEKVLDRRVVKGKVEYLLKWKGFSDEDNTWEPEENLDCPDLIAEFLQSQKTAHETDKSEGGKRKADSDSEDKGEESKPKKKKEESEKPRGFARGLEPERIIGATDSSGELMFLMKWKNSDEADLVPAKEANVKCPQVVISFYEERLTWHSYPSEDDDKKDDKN
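Compound inhibition of the preformed complex between 50 nM HP1-beta and 50 nM biotinylated H3K9me3 peptide was read by AlphaScreen. Buffer was PBS pH 7.4 with 0.01% Tween-20. Incubations ran 30 min at room temperature, with 10 ug/mL donor/acceptor beads.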
Sfp inh: Sfp phosphopantetheinyl transferase inhibition | AID 1490 | Biochemical Sfp PPTase activity, qHTS | Q9F4F7 | Potency, µM, inactives show largest response in the series, negative = inhibition, hits mostly inhibitors | actives 3.5% (n = 310,000);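 also: the enzyme is Sfp with the accession as filed and its product quenches rhodamine fluorescence; 0% = enzyme reaction without inhibitor and -100% = no enzyme wells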
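Fluorescence-quenching assay with 15 nM Sfp, 5 uM rhodamine-CoA and 12.5 uM BHQ-2-labelled ybbR peptide in pH 7.6 Hepes/MgCl2 buffer. Enzyme was pre-incubated with compound for 15 min at room temperature. Rate was taken from the 30-min fluorescence change (525/598 nm).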
JMJD2A Tudor: JMJD2A Tudor domain (human) inhibition | O75164 | Potency, µM (highest dose often 114 µM), for inactives: at the highest dose activity change, negative = inhibition, most hits filed as inhibitors | actives 4.4% (n = 390,000) | AlphaScreen JMJD2A-Tudor / H3K4me3 peptide binding | AID 504339; also: % is scaled to controls: 0 for no effect and ±100 for the full control effect; nearly all actives have a fitted effect of over 50% in size
BAZ2B block: inhibitors of human BAZ2B bromodomain | Potency, µM (doses to about 114 µM), without a hit: at the highest dose activity change, negative = inhibition, most hits filed as inhibitors | AlphaScreen BAZ2B-H3K14Ac peptide displacement | actives 4.4% (n = 360,000) | Q9UIF8; also: % is scaled to controls: 0 for no effect and ±100 for the full control effect; nearly all actives have a fitted effect of over 60% in size
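AlphaScreen displacement of biotin-H3(5-23)K14Ac peptide (50 nM final) from BAZ2B (50 nM final) in PBS pH 7.4, 0.01% Tween-20; complex preformed 30 min RT, then compounds (top 110 uM) 30 min RT, beads 20 min dark.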
Numbers without * were called inactive; ? = inconclusive; . = not tested or not shown; ! = not confirmed by another sample; [ ] = another dose, or the depositor's remark. Only some compounds are listed: those with a hit (about 12% of all), similar ones and a draw of the others. Calls follow the shape of the dose curve; as a rule, active = well fitted curve in the direction sought with a large enough effect; inconclusive = small, poorly fitted or top-dose-only effect, or another doubt; inactive = no such curve, though single readings can be large; an effect the other way counts as inactive or inconclusive. Potency is read from the fitted curve at half-maximal effect.

SMILES | G9a block | L3MBTL1 inh | HP1b binding inh | Sfp inh | JMJD2A Tudor | BAZ2B block
CC(C)c1ccc(S(=O)(=O)Nc2ccc(N3CCOCC3)cc2)cc1 | ? | . | -1% | 9% | -32% | 45µM*
Nc1[nH]nc2nc3ccccc3nc12 | . | . | . | 9% | . | .
CCn1c(=O)sc2cc(NS(=O)(=O)c3ccc(F)c(C)c3)ccc21 | 1%[59 µM] | . | 38% | . | -5% | 2%
O=C(COC(=O)c1nc(Cl)ccc1Cl)Nc1ccc(Cl)cn1 | 16%[12.7 µM] | 0% | 32% | . | 1% | 3%
COC(=O)C1=C(C)NC(C)=C(C(=O)OC)C1c1ccc(-c2cc(Cl)ccc2Cl)o1 | 18µM* | -3% | 53% | ? | -12% | -5%
CC[n+]1c(C)cc2c(sc3ccccc32)c1C | 22µM* | ? | 44% | 11% | ? | -19%
S=c1[nH]nc(CCSCc2ccccc2)n1-c1ccccc1 | 3.5µM* | -12% | 11% | -9% | 40µM* | ?
N#Cc1ccc(CSc2nnc(Nc3ccccc3)s2)cc1 | 11%[59 µM] | -3% | 23% | -9% | -11% | 4%
COc1ccc(-c2nnc3n2N=C(c2ccc(OC)c(OC)c2)CS3)cc1 | . | . | . | -14% | -15% | .
FC(F)(F)c1cc(-c2ccccc2)nc2cc(-c3ccccc3)nn12 | 45%[59 µM] | . | 47% | . | 41% | 12%
C[C@@H](O)[C@@H]1NC(=O)c2cc([N+](=O)[O-])cc(I)c2NCC[C@@H](C(N)=O)NC(=O)CNC1=O | 50µM* | 5% | 25% | -6% | -21% | -4%
COc1ccc(-n2c(Cn3nnc4ccccc43)n[nH]c2=S)cc1 | 8.9µM* | 4% | 34% | -6% | 18µM* | 1%
[O-]/C(=C(\C(=S)NCc1ccc2c(c1)OCO2)[n+]1ccccc1)c1ccc(Cl)s1 | 28µM* | -3% | -10% | 40µM* | -33% | 45µM*
O=C(NC(=S)N1CCN(Cc2ccccc2)CC1)c1ccco1 | 50µM* | -1% | 6% | -7% | -23% | -28%
COc1ccccc1N1CCN(C(c2ccccc2)c2nnnn2Cc2ccccc2)CC1 (configuration not stated) | . | . | 21% | . | -17% | .
CCOC(=O)c1[nH]c(=O)[nH]c1COC(=O)c1cc2ccccc2o1 | 7.9µM* | 2% | ? | 19% | ? | -38%
O=c1c(CO)cc(CO)cc(CO)c1O | . | . | 15% | ? | 22µM* | 10µM*
CCn1c(C)cc(O)c(C(=O)Nc2cccc(Cl)c2)c1=O | 22% | . | 41% | 20% | -4% | 4%
CCOc1cccc(C(=O)Nc2ccc3oc(-c4ccncc4)nc3c2)c1 | -4%[59 µM] | . | 24% | . | -15% | 2%
CN1/C(=C\C(=S)NC(=O)c2ccccc2Cl)C(C)(C)c2ccccc21 | 35µM* | ? | 25µM* | ? | 25µM* | 11µM*
NCCCN(Cc1ccc(Cl)c(Cl)c1)c1ccccn1 | . | . | -2% | . | -31% | .
COc1ccc(C(=O)c2ccc(OC)c3cccc(O)c23)cc1OC | 56µM* | . | 6% | -17% | ? | ?
COc1ccc(/C=N/n2c(-c3cc(C)[nH]n3)n[nH]c2=S)cc1OC | . | 6% | 16% | 56µM* | 3.5µM* | ?
Cc1cccc(S(=O)(=O)Nc2ccc3c(c2)OCCO3)c1 | . | 2% | 5% | 9% | -32% | 0%
C=CCC(C)(NCc1ccccc1)C(=O)OCC (configuration not stated) | . | . | . | -27% | . | .
SMILES | G9a block | L3MBTL1 inh | HP1b binding inh | Sfp inh | JMJD2A Tudor | BAZ2B block
N#Cc1c(SCC(=O)Nc2ccc(Cl)cc2Cl)sc2c(O)cc(=O)[nH]c12 | ? | . | 22% | -16% | -19% | -30%
CCn1c(O)c(N=NC(=O)CNc2cccc(C)c2)c2ccccc21 | -7%[59 µM] | ? | -7% | -5% | ? | ?
CCCCN(C(=O)C1CCC(CNS(=O)(=O)c2cccc3nsnc23)CC1)c1ccccc1 (configuration not stated) | ? | . | -1% | . | ? | -33%
O=C(Nc1ccc(Cl)cc1)[C@@H]1[C@@H]2C(=O)N(c3ccc4ccccc4c3)C(=O)[C@@H]2[C@H]2C=CC=NN21 | 3.2µM* | . | -4% | 40µM* | 63µM* | ?
Cc1cccc(C(=O)N(c2ccccn2)C(C)c2ccco2)c1 (configuration not stated) | -1% | 4% | 10% | 23% | -20% | -16%
Cc1ccc(CNC(=O)CCCn2c(=O)[nH]c3ccccc3c2=O)cc1 | -7%[59 µM] | -6% | 44% | 8% | -22% | 5%
CCCNC(=O)CN1C(=O)NC(Cc2c[nH]c3ccccc23)C1=O (configuration not stated) | 2% | 15% | 3% | -6% | 50µM* | 14%
O=C(NC(=S)Nc1ccc(CN2CCOCC2)cc1)c1cccc([N+](=O)[O-])c1 | ? | -4% | -5% | 45µM* | -28% | ?
CC(=O)c1cc(-c2ccccc2)n(CCC(=O)NC2CCCCC2)c1C | 5%[59 µM] | -3% | 25% | 8% | -15% | 50µM*!
O=C(CCc1nc2ccccc2s1)Nc1ccccc1 | 2% | 3% | 47% | 6% | 2% | -2%
CCN(CCCNC(=O)CCn1c(=O)[nH]c2ccccc2c1=O)c1ccccc1 | 50µM* | . | 13% | 12% | -27% | -1%
Cc1cc(C)nc(SCC(=O)N/N=C/c2cccn2-c2ccc(O)cc2)n1 | 40µM* | . | -26% | -2% | ? | ?
S=C(Nc1ccccc1)N1CCN(C/C=C/c2ccccc2)CC1 | ? | -22% | 28% | 3% | -30% | -36%
CCN(C(=O)c1cc2c(Cl)nc3ccc(C)cc3c2s1)c1cc(OC)ccc1OC | 3%[59 µM] | . | 38% | . | -10% | -21%
O=C(Cc1cccs1)OCC(=O)c1ccco1 | 50µM* | ? | ? | -19% | 79µM* | ?
CCc1ccc(NC(=O)c2sc(-n3nc(C)c(Cc4ccc(OC)cc4)c3C)nc2C)cc1 | -16%[59 µM] | . | 21% | . | 9% | ?
